# Test: enhancers of NK cell killing of ovarian tumor cells, primary screen, imaging, OVCAR3, primary NK cells, calcein-AM imaging (AID 1508625);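 note: compound given to NK cells 16 h before adding targets at 1.5 to 1 ratio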
# Conditions: OVCAR3 lysis by primary NK cells, at 5 µM; z-score: measured here: robust Z-score, single-point normalisation
Structure (SMILES),z-score,"corrected activity, negative = more killing [%]"
CCC1CCCCN1C(=O)c1cc2c(=O)n3ccccc3nc2s1 (stereo not drawn),-1.47,-5.2
Cc1cc(C)c(CSc2nnc(C)s2)c(C)c1,-1.78,-5.76
COc1ccc(Cl)cc1NC(=O)CSc1nc2c([nH]c3ccccc32)c(=O)n1C,-0.59,-2.37
Oc1cccc(CN2CCN3CCCC3C2C2CCCCC2)c1 (stereo not drawn),-0.198,-0.454
Nc1cc(OC(=O)c2ccccc2Br)nn1S(=O)(=O)c1ccccc1,-0.375,-1.18
Cc1ccc(OCCCCNC2CCCCC2)c(C)c1,2.34,4.21
CCOc1ccc(C2C(N3C(=O)c4cccc([N+](=O)[O-])c4C3=O)C(=O)N2c2cc(Cl)ccc2C)cc1 (stereo not drawn),-1.18,-3.8
CCCCNCCCOc1cccc(Br)c1,-0.168,-0.452
CCOC(=O)C(C)Sc1nc2c([nH]c3ccccc32)c(=O)n1C (stereo not drawn),-0.899,-3.61
CC1CCCN(c2ncnc3scc(-c4ccccc4)c23)C1 (stereo not drawn),-0.85,-2.34
CCC(=O)c1ccc(OCC(=O)O)c(OC)c1,-0.171,-0.458
CCOC(=O)c1ccc2c(c1)[C@@H]1C=CC[C@@H]1[C@H](c1ccccc1C(F)(F)F)N2,-0.905,-3.03
O=C1c2ccccc2C(=O)N1C1C(=O)N(c2cccc(C(F)(F)F)c2)C1c1ccc(F)cc1 (stereo not drawn),-0.397,-1.28
O=C1C(=O)N(Cc2cccnc2)C(c2ccncc2)C1=C(O)c1ccc(F)cc1 (stereo not drawn),-1.62,-3.73
O=C(Nc1ccccc1-c1nc2ccccc2[nH]1)c1ccc(S(=O)(=O)N2CCCC2)cc1,0.306,0.864
CC(C)NCCOCCOc1cccc(Br)c1,-1.21,-3.24
COc1cc(C(=S)N2CCCCC2)cc(OC)c1OC(=O)c1cccc2ccccc12,-3.43,-9.1
CCOC(=O)c1ccc(N=c2oc3ccccc3cc2C(=O)Nc2ccccc2)cc1,1.01,2.85
O=C1C2CCCCC2C(=O)N1c1cccc2ccccc12 (stereo not drawn),-0.712,-3.38
Cc1ccccc1C(=NS(=O)(=O)c1ccc(Br)cc1)Nc1ccccc1,-1.18,-3.32

Structure (SMILES),z-score,"corrected activity, negative = more killing [%]"
CCCCC1(CC(=O)N2CCOCC2)C(=O)N(c2ccccc2)N(c2ccccc2)C1=O,-0.786,-2.63
CCOc1ccc(OCC(=O)NC(C)C)cc1,-2.82,-5.07
O=C(c1nn2c(C(F)(F)F)cc(-c3ccco3)nc2c1Br)N1CCCCC1,-1.85,-4.92
Cc1ccc(C(=O)Nc2cccc3c2C(=O)c2ccccc2C3=O)o1,-1.16,-2.82
O=S(=O)(c1ccc(Br)c2nsnc12)N1CCC(Cc2ccccc2)CC1,-1.06,-3.43
Cc1[nH]c2ccc(-c3n[nH]c(=S)n3C)cc2c1C,-0.278,-0.764
CC(=O)N1CCc2[nH]c3ccccc3c2C1,-0.676,-1.79
CCCCSc1nc2c([nH]c3ccccc32)c(=O)n1-c1ccc(F)cc1,-1.23,-4.96
Cc1ccc(-n2nc(C)c(C=Cc3onc(C)c3[N+](=O)[O-])c2C)cc1,-1.84,-6.18
O=C(O)C1C2C=CC(O2)C1C(=O)Nc1ccccc1C(F)(F)F (stereo not drawn),-1.56,-3.8
Cc1ccc(S(=O)(=O)n2cnc3ccccc32)cc1C,-2.79,-9
Cc1ccc(NC(=O)Cc2[nH]c3ccccc3c2Sc2ccccc2)cc1,-0.584,-1.55
COc1ccc(C2=NN(C(=O)c3ccc(Br)o3)C(c3ccc(N(C)C)cc3)C2)cc1OC (stereo not drawn),-1.9,-3.55
Cn1c(SCC(=O)Nc2cc(C(F)(F)F)ccc2Cl)nc2c([nH]c3ccccc32)c1=O,-1.58,-6.37
CCCCNC(=O)c1c[nH]c2ccc(S(=O)(=O)Nc3cccc(SC)c3)cc2c1=O,-0.471,-1.92
Cc1ccccc1C(=O)Nc1ccc(C(=O)O)cc1NC(=O)c1ccccc1C,-0.197,-0.368
COc1ccc(OC)c(NC(=O)c2cc3cccc(OC)c3oc2=O)c1,-1.31,-3.03
Cn1c(SCc2c[nH]c3cc([N+](=O)[O-])ccc23)nc2sc3c(c2c1=O)CCCC3,-0.47,-1.25
O=C(Nc1ccccc1Cl)c1cccc([N+](=O)[O-])c1,-0.51,-1.44

# — PubChem BioAssay AID1508625 (Wald Lab, School of Medicine, Case Western Reserve …, 2021)
